An excerpt weighted towards active compounds, which were near 2.2% of everything screened.
aSyn 5UTR inh: MLPCN primary screen, SNCA 5' untranslated region; alpha-synuclein 5'UTR reporter, inhibitor activity; inhibition, % (tested at 7.5 µM); AID 1813; 0.82% of 300,000 active; in the data active means inhibition above about 60%; inconclusive means no clear call, values can overlap the other calls;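 further: H4 neuroglioblastoma cells stably carrying SNCA 5'UTR luciferase fusion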
IEC-6 tox: counter-screen for KLF5 inhibitors: cytotoxicity in IEC-6 cells | inhibition, % at 5 µM | 0.78% of 290,000 active | IEC-6 cytotoxicity, luminescence viability
BaF3 parental: parental Ba/F3 viability inhibition as JAK2V617F counter-screen; CellTiter-Glo ATP luminescence; inhibition, % at 5.6 µM; 1.1% of 220,000 active; AID 1486;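 active means inhibition above a per-campaign cutoff, the mean inhibition of all tested compounds plus 3 SD, cut at about 27% in these data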
KLF5 inhibitor: suppresses KLF5 promoter-driven expression; DLD-1 KLF5 promoter-luciferase reporter, luminescence; inhibition, % at 5 µM; 0.23% of 290,000 active;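 active means inhibition above a per-plate limit of that plate's mean compound inhibition plus 3 SD, cut at about 60% in these data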;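 further: higher means less KLF5 promoter-driven luciferase light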
Ba/F3 V617F tox: reduce viability of Ba/F3 cells dependent on JAK2V617F; Ba/F3 EpoR-JAK2V617F viability, ATP luminescence; inhibition, % at 5.6 µM; 1.1% of 220,000 active; AID 1446;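 active means inhibition above the campaign mean plus 3 SD over all tested compounds, cut at about 24% in these data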;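 further: cytokine-independent growth of Ba/F3 cells driven by EpoR plus mutant JAK2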
APP transl inh: APP translation inhibition; SH-SY5Y APP 5'UTR-luciferase reporter, luminescence; inhibition, % at 2 µM; 0.82% of 190,000 active;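 active means inhibition above a set limit, derived from the sample mean plus 3 SD, cut at about 45% in these data; inconclusive means one replicate passes the limit while the other fails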
IEC-6 tox confirm: confirmation of cytotoxic compounds in rat IEC-6 intestinal epithelial cells. shares compounds with IEC-6 tox. IEC-6 rat intestinal epithelial viability, luminescence. inhibition, % at 5 µM. 63% of 1,900 active
Hits are given with their value; i = inactive; ? = inconclusive; nt = no result given; ! = not active in a repeat. Unless noted, no stated cut-off is given here; in the data, active means inhibition above about 22%; inactive means the rest.

SMILES	aSyn 5UTR inh	IEC-6 tox	BaF3 parental	KLF5 inhibitor	Ba/F3 V617F tox	APP transl inh	IEC-6 tox confirm
Cc1ccc(NC(=O)CCc2c[nH]c3ccccc23)nc1	i	70	nt	i	nt	nt	42
CCN(CC)CCOC(=O)CCc1cccc2ccccc12	i	i	i	i	i	i	nt
O=C(NNc1cc(N2CCOCC2)nc(N2CCOCC2)n1)C12CC3CC(CC(C3)C1)C2	i	i	i	i	i	i	nt
O=C(NC12CC3CC(CC(C3)C1)C2)c1cccnc1Cl	i	i	nt	i	nt	nt	nt
CCn1c(=O)cc(OCC(=O)N2CCN(c3ccc(F)cc3)CC2)c2ccccc21	i	i	i	i	i	i	nt
Cc1ccsc1/C=N/NC(=O)c1cc(-c2ccncc2)nc2ccccc12	67	72	75	i	71	94	58
COC(=O)C(CCSC)NC(=O)c1cc2c(n(-c3ccccc3)c1=O)CC(C)(C)CC2=O (stereo unspecified)	i	i	i	i	i	i	nt
COc1cccc(/C=N/Nc2snc(SC)c2C#N)c1	nt	44.1	i	i	i	i	36.5
COc1ccc(NC(=O)Cc2ccc(-c3ccccc3)cc2)cn1	i	40	i	i	i	i	i
CCCC[C@@H](CNC)NC[C@H](NCCCCC1CCCCC1)C(C)C	i	i	nt	i	nt	nt	nt
Cc1ccc(S(=O)(=O)c2ccc([N+](=O)[O-])cn2)cc1	i	101	nt	i	nt	nt	i
CC(=O)c1ccc(NC(=O)c2ccc([N+](=O)[O-])o2)cc1	i	32	nt	i	nt	nt	i
CCc1c(C(=O)NC2CCCc3ccccc32)[nH]c(C)c1C(C)=O (stereo unspecified)	64	47	nt	i	nt	nt	i
Cn1c(=O)c2cc(S(=O)(=O)Nc3ccc4c(c3)OCO4)ccc2n(C)c1=O	i	22	i	i	i	i	i
C(=C\c1nnc2c3ccccc3ncn12)/c1ccccc1	i	59.5	69.0	i	81.9	72.5	i
CCn1cc(C(=O)NCCC(=O)NC(C)C)c(=O)c2cc3c(cc21)OCO3	i	i	nt	i	nt	nt	nt
CCOC(=O)c1ccc(NC(=O)Nc2ccon2)cc1	64.2	87.3	87.8	i	87.6	nt	65.0
CCc1ccc(OC)c(S(=O)(=O)Nc2ccc(Cc3ccncc3)cc2)c1	i	25	nt	i	nt	nt	i
O=C(O)CC(NC(=O)Cc1ccccc1)c1cc([N+](=O)[O-])ccc1Cl (stereo unspecified)	i	i	i	i	i	i	nt
C/C(=N\Nc1nc(C)cc(-c2ccccc2)n1)c1ccc(O)cc1	i	i	nt	i	nt	nt	nt
O=C(N/N=C/c1c[nH]c2ccccc12)c1[nH]c2ccc(Br)cc2c1-c1ccccc1	i	82	68	i	76	92	63
CC1CCC(C(C)C)C(OC(=O)Cn2c(-c3ccccc3)[n+](C)c3ccccc32)C1 (stereo unspecified)	77	28!	93	i	101	i	i
CCOC(=O)c1[nH]c(C)c(C(=O)OCc2ccccc2F)c1C	i	51	nt	i	nt	nt	38
COc1cccc(-n2nc(C#N)c(Cl)cc2=O)c1	i	28	i	i	i	91	29
Cc1ccc(NC(=O)c2ccc(Cl)cc2[N+](=O)[O-])nc1	i	38	64	i	74	i	49
SMILES	aSyn 5UTR inh	IEC-6 tox	BaF3 parental	KLF5 inhibitor	Ba/F3 V617F tox	APP transl inh	IEC-6 tox confirm
CC(=O)Nc1sc(NC(=O)c2ccc(Cl)cc2)nc1-c1cccs1	i	i	i	i	i	i	nt
CN1CCCN(C(=O)c2ccc(Cl)s2)CC1	i	i	nt	i	nt	nt	nt
Cn1cc(Br)c(NC(=O)/C=C/C(=O)O)n1	i	i	i	i	i	nt	nt
CCC1=Nc2cc(C(=O)NCC3CCCO3)ccc2Sc2ccc(Br)cc21 (stereo unspecified)	i	28.4	i	i	i	i	31.0
Cc1sc2nc(SCC(=O)NCc3cccs3)[nH]c(=O)c2c1C	i	i	i	i	i	i	nt
CN(Cc1ccccc1)C(=O)COC(=O)c1cncc(Br)c1	i	i	i	i	i	i	nt
COc1ccc(OC)c(/C=N/NC(=O)c2[nH]nc3c2CCc2ccccc2-3)c1	i	i	i	i	i	i	nt
CCN(CC)S(=O)(=O)c1ccc2oc(Nc3ccc(OC)cc3)nc2c1	i	i	nt	i	nt	nt	nt
CC1=CC(C)(C)N(S(=O)(=O)c2ccc(C)cc2)c2cc(C)ccc21	i	92.3	84.5	i	81.9	95.9	60.7
COCCN=c1scc(C)n1/N=C/C1CC2C=CC1C2 (stereo unspecified)	i	i	i	i	i	i	nt
COc1ccc(Nc2ncnc3ccccc23)c(OC)c1	i	i	i	i	i	i	nt
CCOC(=O)CN1C2=NCCCN2c2ccccc21	i	i	i	i	i	i	nt
CCCCCCCn1c2c(c(=N)c3c1CCC3)CCCC2	82.5	38.1	88.5	i	99.8	i	36.9
Cc1oc2c(C)c3oc(=O)c(CCC(=O)NCCN4CCOCC4)c(C)c3cc2c1C	i	i	nt	i	nt	nt	nt
CSc1cccc(NS(=O)(=O)c2ccc3c(c2)CCN3C(C)=O)c1	i	33	nt	i	nt	nt	i
CC12CCC(=O)N1C(C(=O)NCCN1C(=O)S/C(=C\c3ccc(F)cc3)C1=O)CS2 (stereo unspecified)	i	nt	nt	nt	nt	nt	nt
Cc1cc(-c2ccc(C(C)C)c(S(=O)(=O)N3CCN(c4ccccn4)CC3)c2)on1	i	23	nt	i	nt	nt	i
CCOc1ccc(-c2cc(C(=O)N/N=C(\C)c3cccnc3)c3ccccc3n2)cc1	i	36	nt	i	nt	nt	i
Cc1ccc(NC(=S)N2CCC(NC(=O)c3ccc(F)cc3)CC2)cc1	i	i	nt	i	nt	nt	nt
CCCNC(=O)[C@H]1N2C(=O)c3c(ccc(OC)c3OC)C2SC1(C)C (stereo partly specified)	i	i	nt	i	nt	nt	nt
C=CCN1C(=NC(=O)COc2ccc(Cl)cc2)SC2CS(=O)(=O)CC21 (stereo unspecified)	i	i	nt	i	nt	nt	nt
c1csc(-c2nc3c4ccccc4c4ccccc4c3[nH]2)c1	i	24	i	i	i	i	23
Cc1ccc(NC(=O)N2CCc3ccccc32)cc1	i	i	i	i	i	i	nt
CC(C)Cc1ccc(C(C)C(N)=NCCc2ccccc2)cc1 (stereo unspecified)	i	64	nt	i	nt	nt	99
O=C1CCCN1c1ccc(N2CCCC2=O)cc1	i	i	nt	i	nt	nt	nt
O=C(C[n+]1cccc(CNC(=O)c2ccc(OC(F)F)cc2)c1)c1ccccc1	i	i	i	i	i	i	nt
CC(=O)Nc1ccc(NC(=O)c2nc(S(=O)(=O)Cc3cccc(C)c3)ncc2Cl)cc1	i	35.6	nt	i	nt	nt	i
COc1ccccc1C(=O)Nc1nnc(CCc2ccccc2)s1	i	44	nt	i	nt	nt	56
COc1cccc(NC(=O)c2nc(S(C)(=O)=O)ncc2Cl)c1	i	100.4	nt	i	nt	nt	i

Bioassay records deposited in PubChem by several laboratories.
